The record followed here is PMC5540273 (PLoS ONE, 2017).

Common to all, as to details: concentration: 1 μM, replicates: in singlicate; n = 1
Experiment [1] has as its system ACVR2A.
The test system of experiment [2] is ACVR2B.
The subject of experiment [3] is ACVRL1.
The subject of experiment [4] is T1, ADCK3.
T1 construct: gene CABC1

In experiment [5] the test system is ADCK4.
The subject of experiment [6] is AKT1.
The subject of experiment [7] is AKT2.
For experiment [8], the system named is AKT3.
Experiment [9] relates to ALK.
Experiment [10] concerns T2, AMPK-alpha1.
T2 construct: gene PRKAA1

Experiment [11] concerns T3, AMPK-alpha2.
T3 construct: gene PRKAA2

Experiment [12] concerns ANKK1.
Experiment [13] deals with T4, ARK5.
T4 construct: gene NUAK1

Experiment [14] concerns T5, ASK1.
T5 construct: gene MAP3K5

The subject of experiment [15] is T6, ASK2.
T6 construct: gene MAP3K6

In experiment [16] the test system is AURKA.
The test system of experiment [17] is AURKB.
Experiment [18] relates to AURKC.
In experiment [19] the test system is AXL.
The test system of experiment [20] is T7, BIKE.
T7 construct: gene BMP2K
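Note: KINOMEscan kinase panel screen.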

As to `Cc1cccc(-c2nc(Nc3ccc4ncsc4c3)c3ccccc3n2)n1` [GW867588], the “%Inh” value in experiment [1] is reported as 0%; in [2], 2%; in experiment [3], 0%; in experiment [4], 0%; in [5], 0%; in experiment [6] it was 12%. In addition, the “%Inh” value was 0% in experiment [7]; 0% in [8]; 0% in experiment [9]; 19% in experiment [10]; 0% in [11]; 0% in experiment [12]. Moreover, the “%Inh” value in experiment [13] was found to be 0%; in experiment [14], 15%; in experiment [15], 20%; in experiment [16], 22%; in experiment [17], 8%; in [18] it was 0%. For the same molecule, the “%Inh” value in experiment [19] and in [20] was 0% throughout.

As to `CSc1ccc(-c2cc3ncnc(SCC(=O)O)c3s2)cc1`, the “%Inh” value in [1], in experiment [2], in [3], in [4], in [5] and in experiment [6] was 0% in each case. Also, the “%Inh” value in experiment [7] is given as 0%; in [8] it was 0%; in experiment [9], 0%; in experiment [10], 14%; in experiment [11], 5%; in experiment [12] it was 0%. The “%Inh” value amounted to 0% in experiment [13]; 0% in experiment [14]; 0% in [15]; 0% in experiment [16]; 78% in experiment [17]; 12% in experiment [18]. In addition, the “%Inh” value was 5% in [19] and 12% in [20].

For `CC(C)(C)n1cnc2c(N)ncnc21` [SKF-97359], the “%Inh” value in [1] is given as 0%; in experiment [2], 0%; in [3] it was 0%; in [4], 0%; in experiment [5], 31%; in experiment [6], 0%. The “%Inh” value in experiment [7] amounted to 0%; in experiment [8], 0%; in experiment [9] it was 29%; in experiment [10], 0%; in experiment [11] it was 0%; in experiment [12] it was 0%. Further, the “%Inh” value in experiment [13] turned out to be 19%; in experiment [14], 0%; in experiment [15] it was 0%; in experiment [16], 0%; in [17] it was 15%; in experiment [18] it was 0%. Also, the results for the “%Inh” value in [19] and in [20] were 45% and 0%, respectively.

On to `CN1c2ccc(NCc3ccc(F)cc3)cc2-c2c(cnn2C)S1(=O)=O`, for which the “%Inh” value came to 0% in experiment [1]; 0% in [2]; 7% in experiment [3]; 10% in experiment [4]; 0% in experiment [5]; 4% in [6]. In addition, the “%Inh” value was 7% in [7]; 0% in experiment [8]; 13% in [9]; 0% in [10]; 0% in experiment [11]; 0% in [12]. The “%Inh” value amounted to 0% in [13]; 0% in experiment [14]; 0% in experiment [15]; 0% in experiment [16]; 14% in experiment [17]; 0% in experiment [18]. The “%Inh” value in experiment [19] and in experiment [20] was 0% throughout.

On to `O=C1NC(=O)C(N2CCc3ccccc32)=C1c1cccc(Cl)c1` [SB-408010], for which the “%Inh” value in experiment [1] is 0%; in experiment [2], 7%; in experiment [3] it was 13%; in [4], 17%; in experiment [5], 0%; in [6] it was 5%. The “%Inh” value in experiment [7] came to 0%; in experiment [8], 5%; in experiment [9] it was 0%; in [10], 0%; in experiment [11] it was 22%; in [12], 1%. Also, the “%Inh” value in [13] amounted to 10%; in [14], 0%; in [15] it was 0%; in [16] it was 25%; in [17], 7%; in experiment [18], 37%. The results for the “%Inh” value in experiment [19] and in [20] were 0% and 37%, respectively.

Take `Cn1ccc2ncnc(Oc3ccc(NC(=O)Nc4ccncc4)c(Cl)c3)c21`: the “%Inh” value was 0% in experiment [1]; 0% in experiment [2]; 4% in experiment [3]; 0% in experiment [4]; 0% in [5]; 9% in experiment [6]. For the same molecule, the “%Inh” value is 14% in experiment [7]; 0% in experiment [8]; 0% in [9]; 0% in [10]; 5% in experiment [11]; 0% in experiment [12]. For the same molecule, the “%Inh” value turned out to be 14% in [13]; 0% in experiment [14]; 0% in experiment [15]; 0% in experiment [16]; 3% in experiment [17]; 0% in [18]. For the same molecule, the “%Inh” value in experiment [19] and in [20] was 0% in each case.

In the case of `Cl.Nc1ncnc2occ(-c3ccc(NC(=O)Nc4cc(C(F)(F)F)ccc4F)cc3)c12` [SB-707548], the “%Inh” value in experiment [1] came to 81%; in experiment [2], 2%; in experiment [3], 0%; in [4] it was 10%; in experiment [5], 28%; in experiment [6], 0%. In addition, the “%Inh” value came to 0% in experiment [7]; 0% in [8]; 75% in experiment [9]; 5% in [10]; 22% in experiment [11]; 77% in experiment [12]. In addition, the “%Inh” value is on record as 21% in [13]; 32% in [14]; 0% in [15]; 53% in experiment [16]; 96.7% in [17]; 53% in experiment [18]. In addition, the entries for the “%Inh” value in [19] and in [20] were 97.7% and 10%, respectively.
